From PubChem
Hits are enriched below; roughly 32% of the tested compounds scored in any of these assays.
CYP2C19 inh = blocks human cytochrome P450 2C19; P33261; CYP2C19 Supersomes, luciferin-H EGE luminescence, 30 min; inhibition, % at 5 µM; hit rate 21% among 96,000;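 active = CYP2C19 inhibition above a set limit at 5 µM in the primary screen, cut at about 50% in these data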;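 also: plate controls were negative control wells for no effect and 2.5 mM tranylcypromine positive control for full effect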
Target sequence (P33261 whole entry, looked up): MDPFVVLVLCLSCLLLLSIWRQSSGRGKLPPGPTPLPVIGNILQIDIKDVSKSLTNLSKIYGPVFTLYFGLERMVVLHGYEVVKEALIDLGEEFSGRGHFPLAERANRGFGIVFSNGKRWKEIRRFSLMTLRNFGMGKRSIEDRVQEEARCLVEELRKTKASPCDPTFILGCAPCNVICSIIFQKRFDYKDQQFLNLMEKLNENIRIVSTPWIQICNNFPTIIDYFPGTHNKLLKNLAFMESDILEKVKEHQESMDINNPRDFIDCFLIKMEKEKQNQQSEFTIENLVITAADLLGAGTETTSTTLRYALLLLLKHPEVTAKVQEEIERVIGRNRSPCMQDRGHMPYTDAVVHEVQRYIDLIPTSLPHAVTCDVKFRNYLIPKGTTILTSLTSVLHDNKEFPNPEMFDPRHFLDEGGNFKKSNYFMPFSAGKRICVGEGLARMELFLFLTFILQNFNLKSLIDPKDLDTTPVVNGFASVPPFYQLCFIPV
CYP2C9 inh = human CYP2C9 inhibition; CYP2C9 Supersomes, luciferin-H conversion, luminescence; inhibition, % at 5 µM; hit rate 20% among 96,000; AID 777;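 active = blocking of liver enzyme CYP2C9 beyond about 50% at 5 µM, limit read from the data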
CYP2C19 act = increases human CYP2C19 enzyme activity | P33261 | recombinant CYP2C19, luciferin-H EGE luminescence; hits give high values; 0 = fully inhibited enzyme, 1 = untreated enzyme | activation factor at 5 µM | 96,000 tested, under 10 active | AID 1025;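 active = activation factor of at least 2 at 5 µM in the primary screen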;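 also: 0 = wells with 2.5 mM tranylcypromine and 1 = vehicle-only wells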
PostGolgi yeast = growth inhibition of a yeast mutant, post-Golgi transport screen; inhibition, % at 10 µM; AID 739; hit rate 0.9% among 98,000; post-Golgi transport phenotypic cell assay;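 also: yeast cells grown in 1536-well plates; yeast grown about 18 h at 30C before absorbance read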
CYP2C9 activ = increases human cytochrome P450 2C9 activity. hit rate 1.4% among 96,000. activation factor at 5 µM. P11712. recombinant CYP2C9, luciferin-H conversion, luminescence; hits give high values; factor 1 = untreated enzyme, 0 = blocked;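 active = activation factor of 2 or more for CYP2C9 at a 5 µM dose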;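 also: 0 = sulfaphenazole-blocked wells and 1 = vehicle-only wells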
PostGolgi ctrl = inhibits growth of the yeast control strain. hit rate 5% among 98,000. efflux-deficient yeast background strain, growth absorbance A615, 16 h. inhibition, % at 10 µM
Numbers without * were called inactive; nt = no result given. Rule as the data show it, unless noted: active = inhibition above about 30%; inactive = the rest.

SMILES	CYP2C19 inh	CYP2C9 inh	CYP2C19 act	PostGolgi yeast	CYP2C9 activ	PostGolgi ctrl
Cn1c(SCc2ccc(C#N)cc2Cl)nc2ccccc21	57*	33	0.4	-6	0.7	24
CC(=O)Nc1cccc(C(=O)NC(C)c2ccc(S(N)(=O)=O)cc2)c1 (stereo unspecified)	-6	7	1.1	22	0.9	-2
CNS(=O)(=O)c1ccc(NC(=O)c2nc3nc(C)cc(C(F)F)n3n2)cc1	3	-26	1	-7	1.3	-8
CC(=O)C1=C(O)C(=O)N(c2ccc(C(=O)O)cc2)C1c1ccccc1 (stereo unspecified)	5	0	0.9	-6	1	-4
COC(=O)c1ccsc1NC(=O)CN1CCN(Cc2ccc3c(c2)OCO3)CC1	46	56*	0.5	-1	0.4	6
N#Cc1c(N2CCN(C(=O)c3ccccc3)CC2)nc(-c2ccccc2)c2c1CCCC2	62*	72*	0.4	57*	0.3	28
Cc1cc(C)n2nc3nc4c(cc3c2n1)CCCC4	-7	9	1.1	3	0.9	7
O=S(=O)(NCCC1=CCCCC1)c1cccc(S(=O)(=O)N2CCOCC2)c1	76*	75*	0.2	-11	0.2	18
O=C(NCCN1CCOCC1)c1cc2c(=O)n3ccccc3nc2n1Cc1ccccc1	55*	44	0.5	-12	0.6	2
COc1cccc(CNCCc2c[nH]c3ccccc23)c1OCc1ccc(F)cc1	27	8	0.7	93*	0.9	81*
C=CCNc1sc(C(=O)c2ccccc2)c(N)c1-c1nc2ccccc2s1	9	43	0.9	-5	0.6	20
Nc1sccc1C(=O)c1ccccc1	-11	10	1.1	8	0.9	2
COc1ccccc1Oc1ccc(S(=O)(=O)N2CCCC2)cc1	56*	78*	0.4	11	0.2	10
C=CCn1c(-c2ccc(N)cc2)nc2ccccc21	23	33	0.8	-2	0.7	26
COc1ccccc1OCCSc1nnnn1-c1ccc(C)cc1	99*	23	0	2	0.8	16
CC(C)(C)Cc1nc2ccccc2n1CCc1ccccc1	85*	20	0.2	0	0.8	25
O=C(CN1CCOCC1)Nc1nc2ccc(Br)cc2s1	15	65*	0.8	1	0.3	7
COc1ccccc1Nc1nc(N)nc(CN2CCC(Cc3ccccc3)CC2)n1	50*	72*	0.5	-1	0.3	-2
O=C(CC(C(=O)N1CCc2ccccc21)n1ccnc1)NCc1ccccc1 (stereo unspecified)	100*	73*	0	21	0.3	-1
CCCSc1cc(=O)n(-c2ccccc2)nc1C(=O)OCC	2	1	1	2	1	-4
CN(C)C(=O)c1cc(F)ccc1Sc1cc(Cl)ccc1Cl	98*	50	0	-6	0.5	6
O=C(NCCCn1ccnc1)c1ccco1	15	6	0.9	-1	0.9	-2
CCOC(=O)CN1C(=O)C(O)(c2c(C)[nH]c3ccccc23)c2ccccc21 (stereo unspecified)	99*	94*	0	3	0.1	14
COC(=O)C1=C(C)N(CCc2ccc(OC)cc2)C(=O)C1	78*	14	0.2	2	0.9	7
CN(C)S(=O)(=O)c1ccc(NC(=O)Cn2c(-c3ccccc3)noc2=O)cc1	78*	95*	0.2	-8	0	8
SMILES	CYP2C19 inh	CYP2C9 inh	CYP2C19 act	PostGolgi yeast	CYP2C9 activ	PostGolgi ctrl
COc1ccc(OC)c(N)c1	2	-8	1	2	1.1	8
O=c1[nH]cnc2c1N1CCC2CC1	1	15	1	-4	0.8	5
CCc1c(O)nc(SCC(=O)Nc2ccc(C)cc2)n(C2CCCCC2)c1=O	1	8	1	10	0.9	-1
c1csc(C2C3=C(Nc4ncnn42)c2ccccc2OC3)c1 (stereo unspecified)	29	37	0.7	-6	0.6	15
COc1ccc(NC(=O)CCc2nc(-c3ccc(C)cc3)no2)c(OC)c1	24	12	0.8	-2	0.9	10
Cc1cc(OC(=O)N2CCOCC2)cc(C)c1Cl	6	-25	0.9	11	1.3	10
O=C(NC1CCCCC1)C(c1ccccc1)N(C(=O)c1cccs1)c1ccc2c(c1)OCO2 (stereo unspecified)	9	32	0.9	3	0.7	15
O=[N+]([O-])c1nn(-c2ccc3c(c2)OCCO3)n(O)c1=NC1CCCCCC1	28	30	0.7	7	0.7	14
COC(=O)c1cc(NC(=O)Cc2coc3cc(OC)ccc23)cc(C(=O)OC)c1	58*	92*	0.4	-12	0.1	1
O=C(Nc1ccc(O)cc1)C1CC=CCC1 (stereo unspecified)	-1	6	1	-3	0.9	-1
O=C(NCc1ccco1)c1cnn2c1NC(c1ccccc1)CC2C(F)(F)F (stereo unspecified)	45	83*	0.5	-6	0.2	3
CC1=C(C(=O)Nc2ccc(C)cc2C)C(c2ccc([N+](=O)[O-])cc2)n2ncnc2N1 (stereo unspecified)	16	1	0.8	7	1	9
O=S(=O)(c1ccc2ccccc2c1)N1CCN(S(=O)(=O)N2CCCCC2)CC1	4	-27	1	3	1.3	-1
CCC(c1nnnn1Cc1ccc2c(c1)OCO2)N1CCN(c2ccc(OC)cc2)CC1 (stereo unspecified)	73*	83*	0.3	0	0.2	8
OC(CNCc1ccc(F)cc1)(c1ccccc1)c1ccc(F)cc1 (stereo unspecified)	33	16	0.7	-6	0.8	-2
COc1ccc(OC)c(S(=O)(=O)N2CCCc3ccccc32)c1	84*	-68	0.2	-2	1.7	15
Cc1ccc(C)c(NC(=O)CCC(=O)NNC(=O)c2cccc([N+](=O)[O-])c2)c1	-16	4	1.2	-5	1	5
CC(C)CCOCc1nc2sc3c(c2c(=O)[nH]1)CCC(C)C3 (stereo unspecified)	54*	72*	0.5	8	0.3	13
COc1ccc(NC(=O)c2cccnc2N2CCCC2)cc1	-5	94*	1.1	-2	0.1	-4
COc1cccc(-n2sc3c(c2=S)-c2cc(OC)ccc2NC3(C)C)c1	12	69*	0.9	-7	0.3	6
O=C(O)CCc1nc(-c2ccccc2)no1	-1	1	1	4	1	1
O=C(NCCc1csc(-c2ccccc2)n1)c1ccc(Br)o1	100*	61*	0	-6	0.4	35*
COc1ccc(-c2nc(-c3ccccc3)nc(Cl)c2C#N)cc1	7	25	0.9	-4	0.7	12
COc1cccc(C2CC(c3ccccc3OC)n3ncnc3N2)c1 (stereo unspecified)	96*	66*	0	-1	0.3	1
CCOC(=O)NC(CC(=O)O)c1ccc(OC)cc1 (stereo unspecified)	-10	-30	1.1	-1	1.3	9
CSCC[C@H](NC(=O)CCNC(C)=O)c1nc2ccccc2[nH]1	-2	-12	1	18	1.1	0
O=C(O)c1cc(-c2ccccn2)n[nH]1	-14	-9	1.1	0	1.1	-6
COc1ccccc1NC(=O)c1ccccc1NS(C)(=O)=O	-2	19	1	1	0.8	8
